Unmarked numbers belong to inactive results.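 The calls were made as follows: active = AUC reduced over 20% with Padj below 0.05 in at least 2 of 3 replicates; inactive = otherwise.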
Assays:
Roseburia intestinalis = assay: growth AUC relative to DMSO control (median of replicates) (fraction); higher = more growth (less inhibition), active = hit call of the paper; details: 20 µM; 24 h
In short: (§1)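 Area under the growth curve was normalised to the plate median of solvent-only wells, or to row and column medians on the industrial chemical plate. Growth curves came from anaerobic gut bacterial monocultures in mGAM at 37 °C, seeded at OD600 0.05 with 20 µM compound (1% DMSO), and read at OD600 hourly for 24 h with the minimum OD set to 0. The value is the median of three biological replicates grown on separate days.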

Streptococcus salivarius = assay: as above; details: 20 µM; 24 h
In short: as §1

Compound | growth AUC (Roseburia intestinalis) | growth AUC (Streptococcus salivarius)
O=C(O)Cc1c(Cl)ccc(Cl)c1Cl | 0.979 | 1.01
CC(C)(CO)C(O)(CCc1ccc(Cl)cc1)Cn1cncn1 (stereo not drawn) | 0.935 | 0.987
CN(C)C=O | 1.1 | 0.999
CCSc1nc(NC(C)C)nc(NC(C)C)n1 | 0.96 | 0.999
CCNc1nc(N)nc(Cl)n1 | 1.01 | 1.03
CCN(CC)C(=O)SCc1ccccc1Cl | 1.01 | 1.02
Clc1ccc(C(c2ccccc2Cl)C(Cl)Cl)cc1 (stereo not drawn) | 0.911 | 0.966
CCc1cc(C(=O)O)cc(CC)c1C1C(=O)N2CCOCCN2C1=O | 0.952 | 1
O=C(Nc1ccc(O)cc1-c1ccc(Cl)cc1)c1cccnc1Cl | 1.02 | 1.03
Cc1cccc(C)c1N(CCSCC(O)C(=O)[O-])C(=O)CO.[Na+] (stereo not drawn) | 1.02 | 0.97
COc1nc(NC(=O)NS(=O)(=O)c2ccccc2C(F)(F)F)nc(C(F)(F)F)n1 | 0.993 | 1.02
CCc1cccc(C)c1N(C(=O)CS(=O)(=O)[O-])C(C)COC.[Na+] (stereo not drawn) | 0.925 | 0.878
CCc1ccc(O)cc1 | 0.919 | 0.946
CN(C)C(=O)Nc1cc(C(C)(C)C)on1 | 1.03 | 1
CC(CNC(=S)[S-])NC(=S)[S-].[Zn+2] (mixture of isomers) | 0.979 | 0.988
CCOCN(C(=O)C(=O)O)c1c(C)cccc1CC | 0.996 | 1.04
Cc1[nH]oc(=O)c1N=Nc1ccccc1Cl | 0.938 | 0.982
O=c1cccc2n1CCn1c-2cccc1=O | 0.991 | 1.02
CCOC(=O)C(C)Oc1ccc(Oc2nc3ccc(Cl)cc3o2)cc1 (racemic) | 1.02 | 1.01
CNC(=O)/C(=N/OC)c1ccccc1CO/N=C(C)/C(=N/OC)C(/C)=N/OC | 1.01 | 1.01
O.O=C(Nc1ccc([N+](=O)[O-])cc1Cl)c1cc(Cl)ccc1O | 0.869 | 0.085 (active)
CON=C(Cc1cccnc1)c1ccc(Cl)cc1Cl | 1.05 | 0.997
CC(C)C1C2CCC1c1c(NC(=O)c3cn(C)nc3C(F)F)cccc12 (stereo not drawn) | 0.861 | 0.927
CSc1nc(NC2CC2)nc(NC(C)(C)C)n1 | 0.981 | 1
O=C(NCc1ncc(C(F)(F)F)cc1Cl)c1c(Cl)cccc1Cl | 0.968 | 0.967
Clc1ccc(Sc2cc(Cl)c(Cl)cc2Cl)cc1 | 0.937 | 0.933
CCCOC(=O)c1ccc(O)cc1 | 1 | 0.979

Compound | growth AUC (Roseburia intestinalis) | growth AUC (Streptococcus salivarius)
CC(C)(NC(=O)C(Br)C(C)(C)C)c1ccccc1 (stereo not drawn) | 0.964 | 0.96
Cc1cc(C)c(C2=C(O)C3(CCCC3)OC2=O)c(C)c1 | 1.02 | 0.985
N#Cc1ccccc1NC(=O)c1snc(Cl)c1Cl | 0.992 | 0.991
CCS(=O)(=O)c1nnc(N(C)C(=O)NC)s1 | 1 | 0.99
COC(=O)c1csc(C)c1S(=O)(=O)NC(=O)n1nc(OC)n(C)c1=O | 0.974 | 0.931
N[C@@H](Cc1cc(I)c(Oc2cc(I)c(O)c(I)c2)c(I)c1)C(=O)O | 0.798 | 0.923
COc1c(I)cc(C#N)cc1I | 0.989 | 0.982
CCc1cccc(C)c1N(COC(C)C)C(=O)CCl | 1.01 | 1.01
O=C1NCCN1 | 1.24 | 1.02
CS(=O)(=O)c1ccc(C(=O)C2C(=O)C(O)CC(O)C2=O)c(Cl)c1COCC(F)(F)F (stereo not drawn) | 1.03 | 1.03
COC(=O)c1c(Cl)c(Cl)c(C(=O)OC)c(Cl)c1Cl | 0.964 | 0.962
Cn1cc(C(=O)Nc2ccccc2-c2cc(F)c(F)c(F)c2)c(C(F)F)n1 | 0.997 | 0.966
COc1cc(OC)nc(Sc2cccc3c2C(=O)OC3C)n1 (stereo not drawn) | 0.988 | 0.977
O=C(Oc1ccccc1)n1c(C(F)(F)F)nc2cc(Cl)c(Cl)cc21 | 0.797 (active) | 0.342 (active)
ClC=C(c1ccc(Cl)cc1)c1ccc(Cl)cc1 | 0.932 | 0.928
CC(C)(c1cc(Br)c(O)c(Br)c1)c1cc(Br)c(O)c(Br)c1 | 0.0954 (active) | 0.144 (active)
CCCCOCCOC(=O)COc1ccc(Cl)cc1Cl | 0.941 | 0.948
COC(=O)[C@@H](C)Oc1ccc(Oc2ncc(C(F)(F)F)cc2Cl)cc1 | 1 | 0.984
[O-][n+]1nc(-n2ccnc2)nc2ccc(Cl)cc21 | 0.984 | 1
CP(=O)(O)CCC(=O)O | 1.03 | 0.987
CO/N=C(/C(=O)O)c1ccccc1CO/N=C(\C)c1cccc(C(F)(F)F)c1 | 1.01 | 0.915
CC(C)(C)Nc1nc(N)nc(Cl)n1 | 1.01 | 0.975
CC(C)N(C(=O)CS(=O)(=O)[O-])c1ccc(F)cc1.[Na+] | 1.03 | 0.973
CC(=O)Nc1cc(NS(=O)(=O)C(F)(F)F)c(C)cc1C | 1.02 | 1
O=[N+]([O-])c1ccc(O)cc1 | 1.14 | 1
c1ccc(CNc2ncnc3nc[nH]c23)cc1 | 0.962 | 1.04
CC(C)([CH2][Sn]([CH2]C(C)(C)c1ccccc1)([CH2]C(C)(C)c1ccccc1)[O][Sn]([CH2]C(C)(C)c1ccccc1)([CH2]C(C)(C)c1ccccc1)[CH2]C(C)(C)c1ccccc1)c1ccccc1 | 1.02 | 0.972

Compound | growth AUC (Roseburia intestinalis) | growth AUC (Streptococcus salivarius)
CC1=C(C(=O)Nc2ccccc2)CCCO1 | 0.996 | 1.03
Oc1ccccc1 | 1.04 | 0.987
Cc1cc(C2CC2)nc(Nc2ccc(O)cc2)n1 | 1.01 | 1.01
Br[C@@H]1CC[C@@H](Br)[C@@H](Br)CC[C@@H](Br)[C@@H](Br)CC[C@H]1Br | 1 | 0.521 (active)
CCCCOC(=O)COc1ccc(Cl)cc1Cl | 1.04 | 1.01
CCNC(=O)[C@@H](C)OC(=O)Nc1ccccc1 | 1.14 | 1.02
CC(C)N(C(=O)C(=O)O)c1ccccc1 | 1.02 | 1.02
Cc1nn(C)c(OCC(=O)c2ccccc2)c1C(=O)c1ccc(Cl)cc1Cl | 0.981 | 1.01
CC(C)NS(=O)(=O)NC(=O)c1cc(NC(N)=O)c(F)cc1Cl | 0.981 | 0.887
COc1cc(OC)nc(NC(=O)NS(=O)(=O)N(C)S(C)(=O)=O)n1 | 0.99 | 1.02
Cc1nc(C(F)(F)F)c(C(=O)Nc2c(Br)cc(OC(F)(F)F)cc2Br)s1 | 1.08 | 0.972
Oc1ccccc1O | 1.1 | 0.987
C[C@@]1(c2ccccc2)NC(=O)N(Nc2ccccc2)C1=O | 0.958 | 1.02
c1ccc2cc3ccccc3cc2c1 | 0.933 | 0.919
CCCCCCC(C)OC(=O)C(C)Oc1ccc(Cl)cc1C (stereo not drawn) | 0.986 | 0.973
ClC(COCC(Cl)C(Cl)(Cl)Cl)C(Cl)(Cl)Cl (stereo not drawn) | 1.01 | 1.02
COC(=O)C(C)Oc1ccc(Cl)cc1C (stereo not drawn) | 1.04 | 0.988
CN(C)C(=O)NC1CCCCCCC1 | 1.08 | 1.05
CNC(=O)Nc1nc2ccccc2s1 | 0.983 | 0.965
Cc1cc(N(C)C)nc(Cl)n1 | 1.01 | 1.04
COC(=O)c1cccc(C)c1S(=O)(=O)NC(=O)Nc1nc(OCC(F)(F)F)nc(N(C)C)n1 | 0.984 | 0.984
[S] | 0.952 | 0.997
O=S(=O)(Cc1ccc(Cl)cc1)c1ccc(Cl)cc1 | 1.05 | 1.06
CC(C)CCCCCOC(=O)C(C)Oc1ccc(Cl)cc1Cl (stereo not drawn) | 1.03 | 0.982
COc1nc(C)nc(NC(=O)NS(=O)(=O)c2ccccc2OCCCl)n1 | 1 | 0.992

Reference: the supplement of paper PMC12669032
